Sampled rows, rich in hits. Any-hit rate of the full collection: about 21%.
DT40 TDP1 no CPT: qHTS for Inhibitors of human tyrosyl-DNA phosphodiesterase 1 (TDP1): qHTS in cells in absence of CPT; Potency, µM (highest dose often 46.2 µM), actives largely listed as inhibitors; 420,000 compounds, 15% hits; AID 686978, 2013; DT40 Tdp1-/- hTDP1 cells, no CPT, ATP luminescence, 48 h; further: nearly all actives have a fitted effect of over 55% in size
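Growth kinetics read by CellTiter-Glo luminescence after ≥48 hr at 37 °C. Cells: DT40 Tdp1-/- stably carrying human TDP1, 400 per well, compound exposure in the absence of CPT (DMSO vehicle).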
Gal4-VP16 FLuc: inhibits Gal4-VP16 luciferase reporter, ROR gamma counter-screen. Drosophila S2 Gal4-VP16 UAS-luciferase, luminescence, 20 h. Potency, µM (highest dose often 53.6 µM), actives largely listed as inhibitors. 310,000 compounds, 3.5% hits. AID 2546;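 further: Gal4-VP16 expression switched on by copper sulfate through the metallothionein promoter; nearly all actives have a fitted effect of over 50% in size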
IL-1B inflam inh: inhibitors of inflammasome signaling (IL-1 beta secretion); THP-1 LPS/ATP IL-1B secretion, AlphaLISA, 16 h; stronger effect = lower value; activity change, % at 57.5 µM; 360,000 compounds, 4.7% hits; AID 743279; in the data active means activity change below about -50%; inconclusive means mostly about -30% to -49%
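THP-1 cells pretreated 1 hr with compounds (up to 57.5 uM final), then stimulated with LPS (250 ng/mL final) plus ATP (1.25 mM final); secreted IL-1B measured by AlphaLISA after 16 hr, decreased signal indicating inhibition.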
RORgamma inh: blocks mouse ROR gamma transcriptional activity | Drosophila S2 Gal4-RORgamma UAS-luciferase reporter, 20 h | Potency, µM (highest dose often 53.6 µM), most hits filed as inhibitors | 310,000 compounds, 5.4% hits | P51450; further: nearly all actives have a fitted effect of over 60% in size
Target sequence (P51450 whole entry, looked up, the tested form may be a part): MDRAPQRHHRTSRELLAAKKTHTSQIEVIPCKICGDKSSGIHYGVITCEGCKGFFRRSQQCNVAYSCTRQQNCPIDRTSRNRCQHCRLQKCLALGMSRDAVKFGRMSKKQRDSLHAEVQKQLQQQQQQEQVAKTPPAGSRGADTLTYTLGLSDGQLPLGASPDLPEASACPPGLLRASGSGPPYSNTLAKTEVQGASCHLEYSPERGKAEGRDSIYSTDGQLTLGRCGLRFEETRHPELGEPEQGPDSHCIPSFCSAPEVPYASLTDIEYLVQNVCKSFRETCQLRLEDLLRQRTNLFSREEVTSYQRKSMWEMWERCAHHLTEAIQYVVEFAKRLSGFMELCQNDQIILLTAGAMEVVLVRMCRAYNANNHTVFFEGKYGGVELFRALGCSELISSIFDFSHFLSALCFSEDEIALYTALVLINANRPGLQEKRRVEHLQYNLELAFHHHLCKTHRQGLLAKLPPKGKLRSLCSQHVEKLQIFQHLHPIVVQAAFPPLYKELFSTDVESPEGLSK
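Schneider cells (Drosophila), stable Gal4 DBD–ROR gamma + UAS-luc; 1 hr cmpd preincubation; Cu2+ induction 700 uM final; 20 hr ambient; luminescence.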
ELG1 DNA repair: blocks ELG1-dependent DNA repair in HEK293T cells. HEK293T ELG1-luciferase reporter, luminescence, 16 h; DNA damage induced by 5-fluorouridine. Potency, µM (titrated, usually from 46.1 µM), usual class: inhibitors. 330,000 compounds, 2.3% hits. AID 504467; further: nearly all actives have a fitted effect of over 55% in size
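Quantitative HTS, concentration-response format. 2,000 cells/well co-treated with 5-fluorouridine and compound, 16 hr in 5% CO2 at 37 °C; ONE-Glo luminescence read after 30 min.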
TDP1 cell CPT: growth inhibition of DT40 Tdp1-/-;hTDP1 cells with camptothecin (screen for TDP1 inhibitors). Potency, µM (series often up to 46.2 µM), most hits filed as inhibitors. 420,000 compounds, 12% hits. chicken DT40 Tdp1-/-;hTDP1 cells + 20 nM CPT, ATP luminescence, 48 h; further: nearly all actives have a fitted effect of over 55% in size
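Chicken DT40 Tdp1-/- cells complemented with human TDP1, 400 cells/well, exposed to compounds plus 20 nM camptothecin for at least 48 h at 37 C; viability read as ATP content by CellTiter-Glo luminescence.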
Numbers stand for hits; . = inactive; ? = inconclusive; / = no result shown; [ ] = another dose, or the depositor's remark. Unless noted, the call rests on the fitted dose curve; in most records, active means well fitted curve in the direction sought with a large enough effect; inconclusive means small, poorly fitted or top-dose-only effect, or another doubt; inactive means no such curve, though single readings can be large; an effect the other way counts as inactive or inconclusive.

SMILES | DT40 TDP1 no CPT | Gal4-VP16 FLuc | IL-1B inflam inh | RORgamma inh | ELG1 DNA repair | TDP1 cell CPT
COc1ncnc2c1ncn2CCCNCC(c1ccccc1)c1ccccc1 | 18µM | / | . | / | / | 23µM
CCN(CC)S(=O)(=O)c1ccc2c(c1)c(=O)c(C(=O)N1CCN(c3cc(Cl)ccc3C)CC1)cn2C | ? | / | / | / | / | 16.4µM
COc1ccc(N2C(=O)[C@H]3CCC=C[C@H]3[C@@H]2c2ccccc2Br)cc1 | ? | 32µM | . | 18µM | . | ?
CC(=O)CSc1nc2c(c(=O)[nH]c(=O)n2C)n1CCCc1ccccc1 | ? | . | . | ? | . | .
CN1CC(=O)Nc2ccc([N+](=O)[O-])cc2C1=O | . | . | . | . | . | .
O=C(CCS(=O)(=O)c1ccc(Cl)cc1)Nc1nc(-c2ccncc2)cs1 | 13µM | . | ? | . | 7.3µM | 16µM
O=C(CSc1nnc(-c2ccco2)n1CC1CCCO1)c1ccc(F)cc1 (configuration not stated) | 21µM | . | . | . | . | 18µM
CN1CCN(C2CCN(Cc3ccc(O)c4ncccc34)CC2)CC1 | / | / | / | / | . | /
COc1cccc(CN(C)C(=O)CCN(c2ccccc2)S(=O)(=O)c2ccc(C)cc2)c1OC | 16.4µM | / | . | / | ? | 25.9µM
CN(C)c1ccc(NC(=O)c2ccc([N+](=O)[O-])cc2Cl)cc1 | . | . | . | . | ? | .
Cn1cc(C(=O)NCCc2ccccc2)c(=O)c2cc(S(=O)(=O)N3CCCCCC3)ccc21 | ? | / | / | / | / | .
COc1cccc(CNS(=O)(=O)c2cc(-c3cc(C)no3)ccc2C(C)C)c1 | ? | . | . | . | . | 21µM
Cc1cccn2c(=O)c(C(=O)NC3CC(C)CC(C)(C)C3)c(O)nc12 (configuration not stated) | 7.3µM | / | . | / | ? | 7.3µM
CCOc1ccc(-c2cc(NC(=O)c3cccc(Cl)c3)c(C(=O)OC)s2)cc1 | . | / | / | / | / | .
CC(C)C[C@H]1CN=C(N(C)C)N1CC1CCCCCC1 | 21µM | / | . | / | . | 13µM
O=C(c1cccnc1)N1CCCc2ccccc21 | . | . | . | . | . | .
Cc1ccc(-n2ncc(C(=O)Nc3ccc4c(c3)OCO4)c2C2CCN(C(=O)OC(C)(C)C)CC2)cc1 | 20.6µM | / | / | / | / | 20.6µM
COc1ccc(C(=O)OCC(=O)NCc2ccco2)cc1OC | . | . | . | . | . | .
CCCCC[C@@H](C)N1C[C@@H](COCc2ccccc2)Oc2cc(N3CC[C@H](N(C)C)C3)ccc2S1(=O)=O | 18µM | / | -73 | / | / | ?
Cc1ccc2ccc(C(Nc3ccccc3)c3ccc(C(C)C)cc3)c(O)c2n1 (configuration not stated) | 12µM | / | . | / | / | 15µM
O=[N+]([O-])c1ccc(/C=C/c2ccnc3ccccc23)cc1 | 16µM | / | / | / | / | 11µM
CC(=O)OCC1OC(n2c(S)c(C#N)c(-c3ccccc3)c(C#N)c2=O)C(OC(C)=O)C(OC(C)=O)C1OC(C)=O (configuration not stated) | ? | / | . | / | / | ?
O=C(c1ccco1)N1CCN(C2c3ccccc3-c3ccccc32)CC1 | ? | . | . | . | . | ?
CCC(=O)NC(=S)Nc1cccc(NC(=O)c2ccc(Cl)cc2Cl)c1 | . | 6.3µM | . | 2.8µM | . | ?
Cc1c(C(=O)OCCOc2ccccc2)[nH]c2c1C(=O)CC(c1ccc(C(C)(C)C)cc1)C2 (configuration not stated) | ? | / | / | / | / | .
SMILES | DT40 TDP1 no CPT | Gal4-VP16 FLuc | IL-1B inflam inh | RORgamma inh | ELG1 DNA repair | TDP1 cell CPT
CCCC(=O)N/C(N)=N/c1nc(C)c2ccccc2n1 | 16.4µM | . | -85.2 | 1.12µM | . | ?
CCN1CCN(S(=O)(=O)c2cc3c(cc2Cl)NC(=O)CO3)CC1 | . | . | . | . | . | .
Cc1cccc[n+]1C1C(c2ccccc2)C(C#N)=C(C(=C=[N-])C#N)NC1(O)C1CC1 (configuration not stated) | ? | . | . | . | . | 23µM
CCN(CC)S(=O)(=O)c1cc(NC(=O)CN2CCN(c3ccccn3)CC2)ccc1C | 23µM | . | . | ? | ? | 13µM
O=C(Cc1ccccc1)N1CCN=C1SCc1cccc([N+](=O)[O-])c1 | . | . | . | . | ? | .
C=CCC(CC=C)(NC(=O)c1cccc(C)c1)c1ccccc1 | . | . | . | .[10 µM] | . | .
Cc1ccccc1C(=O)Oc1c(Sc2ccccc2)c(C)nn1C(C)(C)C | 15µM | / | / | / | / | ?
Cc1cccc(N2CCN(S(=O)(=O)c3ccc4c(c3)OCCO4)CC2)c1C | . | . | . | . | . | .
S=c1[nH]nc(-c2ccco2)n1-c1ccc(Cl)cc1 | . | . | . | 8.9µM | . | .
CCC(=O)N1CCc2cc(Br)cc(S(=O)(=O)CCC(=O)N3CCN(c4cc(C)ccc4C)CC3)c21 | . | / | / | / | / | .
COC(=O)C(C(=O)OC)C(CC(=O)c1ccc(C)cc1)c1cc(OC)c(OC)c(OC)c1 (configuration not stated) | . | . | . | . | . | .
COc1ccc(Nc2oc(-c3ccco3)nc2S(=O)(=O)c2ccc(F)cc2)cc1 | ? | . | -57 | ? | ? | ?
COc1ccccc1-c1nc(SCC(=O)NCc2ccccc2)c2c(=O)n(C)c(=O)n(C)c2n1 | . | / | / | / | / | .
CN(c1ccc(OCC(=O)OCC(=O)Nc2ccc(F)cc2)cc1)S(=O)(=O)c1ccc(Cl)cc1 | . | . | . | . | . | .
CN1CCC(N(C)C(=O)c2cc(-c3ccccc3Cl)nc3ccccc23)CC1 | ? | / | . | / | . | ?
COc1cccc(NC(=O)CN(C)C(=O)c2ccc(COc3ccccc3)cc2)c1 | 16.4µM | / | . | / | ? | ?
Cn1c(SCCCC(=O)c2ccc(F)cc2)nnc1-c1ccncc1 | ? | . | . | . | . | ?
COc1ccc2c(Cl)c(C(=O)NN)sc2c1 | . | ? | ? | 11µM | . | .
Cc1ccc(-c2cc(C(=O)OCC(=O)N(C)C3CCS(=O)(=O)C3)c3ccccc3n2)c(C)c1 (configuration not stated) | . | . | . | . | . | .
Cc1nc2c3ccccc3nc(SCC(=O)c3ccc(Cl)cc3)n2n1 | 18µM | ? | . | ? | . | ?
CSc1ccc(N2CCN(CCCNC(=O)Nc3ccccc3F)CC2)cc1 | ? | . | . | . | . | ?
Cc1cccc(C(=O)NNc2ncnc3c2cnn3-c2ccc(C)cc2C)c1 | ? | / | / | / | / | 23µM

Screens from PubChem BioAssay.
